DT40 TDP1 no CPT: qHTS for Inhibitors of human tyrosyl-DNA phosphodiesterase 1 (TDP1): qHTS in cells in absence of CPT; DT40 Tdp1-/- hTDP1 cells, no CPT, ATP luminescence, 48 h; Potency, µM (series often up to 46.2 µM), actives largely listed as inhibitors; 420,000 tested, 15% active; AID 686978, 2013; note: nearly all actives have a fitted effect of over 55% in size
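A cellular qHTS used chicken DT40 cells lacking endogenous Tdp1 but carrying stably transfected human TDP1. Compounds were applied without camptothecin, and cell growth kinetics were judged by ATP-dependent luminescence after ≥48 hr.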
HepG2 viability: counter-screen for TGF-b inhibitors: cytotoxicity in HepG2 cells; 410,000 tested, 0.76% active; Potency, µM (doses to about 46.1 µM), actives largely listed as cytotoxic; AID 588856; HepG2 CAGA-GFP viability, ATP luminescence, 18 h
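CellTiter-Glo luminescence gave cytotoxicity after 18 hours at 37 degrees C. The cells were HepG2 CAGA-GFP in 1% FBS DMEM, stimulated with 500 pg/mL TGF-beta after compound addition. %Activity was normalised to no-cell wells (complete cell-killing) and DMSO (no toxicity), and curves were fitted and classified.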
TGFb SMAD3 inh: TGF-b pathway inhibition; Potency, µM (doses to about 46.1 µM), most hits filed as inhibitors; 410,000 tested, 1.2% active; AID 588855; HepG2 CAGA-GFP TGF-b/SMAD3 reporter, GFP fluorescence, 18 h; TGF-beta stimulated, 500 pg/mL final; note: nearly all actives have a fitted effect of over 65% in size
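Smad-responsive CAGA-GFP expression was quantified in HEPG2 cells exposed to compounds and 500 pg/mL final TGF-beta for 18 h at 37 degrees C; unstimulated wells defined full inhibition.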
IL-1B inflam inh: inhibitors of inflammasome signaling (IL-1 beta secretion) | THP-1 LPS/ATP IL-1B secretion, AlphaLISA, 16 h; active compounds read low | activity change, % at 57.5 µM | 360,000 tested, 4.7% active | AID 743279; in the data active = activity change below about -50%; inconclusive = mostly about -30% to -49%
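Secreted IL-1B measured by AlphaLISA bead assay after 16 h compound exposure of THP-1 cells; compounds (final up to 57.5 uM) added 1 h before LPS (250 ng/mL) and ATP (1.25 mM) stimulation; lower signal means less secretion.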
TDP1 inh: TDP1 (human) enzyme inhibition | Q9NUW8 | recombinant TDP1, AlphaScreen DNA substrate cleavage | Potency, µM (titrated, usually from 130 µM), actives largely listed as inhibitors | 350,000 tested, 0.28% active; note: nearly all actives have a fitted effect of over 40% in size
Target sequence (Q9NUW8 whole entry, looked up): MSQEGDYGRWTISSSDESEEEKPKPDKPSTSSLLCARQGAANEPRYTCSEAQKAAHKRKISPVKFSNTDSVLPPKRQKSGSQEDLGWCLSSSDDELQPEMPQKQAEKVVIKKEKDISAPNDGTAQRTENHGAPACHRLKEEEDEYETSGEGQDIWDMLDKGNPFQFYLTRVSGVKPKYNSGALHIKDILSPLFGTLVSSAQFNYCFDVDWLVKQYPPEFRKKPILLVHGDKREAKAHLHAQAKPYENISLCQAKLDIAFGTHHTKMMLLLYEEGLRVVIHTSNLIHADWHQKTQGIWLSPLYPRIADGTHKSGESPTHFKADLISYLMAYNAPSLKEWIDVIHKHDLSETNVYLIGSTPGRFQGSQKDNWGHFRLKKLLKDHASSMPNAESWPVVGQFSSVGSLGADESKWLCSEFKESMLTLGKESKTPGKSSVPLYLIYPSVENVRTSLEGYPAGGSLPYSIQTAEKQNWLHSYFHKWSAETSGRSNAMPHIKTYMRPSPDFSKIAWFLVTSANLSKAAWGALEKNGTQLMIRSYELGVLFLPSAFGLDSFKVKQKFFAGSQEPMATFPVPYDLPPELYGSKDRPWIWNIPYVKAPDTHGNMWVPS
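Here, a 5' biotin and 3' phosphotyrosine-FITC DNA oligonucleotide reports Tdp1 activity: intact substrate bridges AlphaScreen beads, while cleavage leaves a 3' phosphate and drops signal. All incubations at room temperature.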
DT40 TDP1 CPT: growth inhibition of DT40 Tdp1-/-;hTDP1 cells with camptothecin (screen for TDP1 inhibitors); chicken DT40 Tdp1-/-;hTDP1 cells + 20 nM CPT, ATP luminescence, 48 h; Potency, µM (highest dose often 46.2 µM), actives largely listed as inhibitors; 420,000 tested, 12% active; AID 686979; note: nearly all actives have a fitted effect of over 55% in size
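Cell growth measured by CellTiter-Glo luminescence after a minimum 48 h, 37 C compound exposure with 20 nM CPT in Tdp1-knockout DT40 cells stably expressing hTDP1, seeded 400/well; qHTS titration format.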
Of the large screens only hits and unclear results are named; the others gave an inactive call. In the library only some 19% were active in any assay of this set; here they are far more common. Unless noted, calls come from the whole dose curve; as a rule, active = well fitted curve in the direction sought with a large enough effect; inconclusive = small, poorly fitted or top-dose-only effect, or another doubt; inactive = no such curve, though single readings can be large; an effect the other way counts as inactive or inconclusive.

O=C(CN1CCN(S(=O)(=O)c2ccccc2F)CC1)Nc1ccccc1C(=O)c1ccccc1	DT40 TDP1 no CPT 29µM, TGFb SMAD3 inh inconclusive, DT40 TDP1 CPT inconclusive
COc1ccc(-n2c(/C=C3\C(=O)N(C)c4ccccc43)nc3ccccc3c2=O)cc1	DT40 TDP1 no CPT inconclusive (no result: IL-1B inflam inh, TDP1 inh)
CCN(CC)S(=O)(=O)c1cccc(NC2=NCCCCC2)c1	none
CCCCNc1c(-c2ccc(SC(C)CC)c(OC)c2)nc2ccc(Cl)cn12 (stereo unspecified)	DT40 TDP1 no CPT 20.6µM, TGFb SMAD3 inh inconclusive, IL-1B inflam inh -68.3, DT40 TDP1 CPT 25.9µM
Nc1nc(NCc2cccc(Cl)c2)c2[nH]cnc2n1	DT40 TDP1 no CPT inconclusive, DT40 TDP1 CPT inconclusive (no result: IL-1B inflam inh)
O=C(CSc1nnnn1C1CC2CCC1C2)Nc1ccnc2ccccc12 (stereo unspecified)	DT40 TDP1 no CPT 0.164µM, DT40 TDP1 CPT 0.164µM
CCS(=O)(=O)N1CCc2cc(C(=O)Nc3ccc(C(=O)OC)cc3)ccc21	DT40 TDP1 no CPT inconclusive, DT40 TDP1 CPT inconclusive (no result: IL-1B inflam inh)
O=C(CCn1c(=O)c2cccn2c2cccnc21)N1CCN(c2cccc(Cl)c2)CC1	DT40 TDP1 no CPT 14.6µM, TGFb SMAD3 inh inconclusive, DT40 TDP1 CPT 18.4µM
CN(C)CCN(C(=O)c1ccc2ccccc2c1)c1nc2cc3c(cc2s1)OCCO3	DT40 TDP1 no CPT inconclusive, DT40 TDP1 CPT inconclusive
CCn1cc(C(=O)N(C)c2ccccc2F)c2cc(OC)c(OC)cc2c1=O	IL-1B inflam inh inconclusive, DT40 TDP1 CPT inconclusive (no result: TDP1 inh)
O=S(=O)(Nc1cccc(-c2ccc(N3CCOCC3)nn2)c1)c1ccccc1C(F)(F)F	DT40 TDP1 no CPT inconclusive (no result: IL-1B inflam inh)
Cc1ccccc1N=C1C(=O)Nc2ccccc21	TGFb SMAD3 inh inconclusive (no result: TDP1 inh)
O=C(/C=C\c1ccccc1)c1ccccc1O	none (no result: DT40 TDP1 no CPT, HepG2 viability, TGFb SMAD3 inh, IL-1B inflam inh, DT40 TDP1 CPT)
CC(C)CCn1c(=O)c2ccccc2n2c(CN(C)Cc3ccccc3)nnc12	DT40 TDP1 no CPT 16.4µM, DT40 TDP1 CPT 23.1µM
CC1CCN(C(=O)Cn2c(SCC(=O)Nc3ccc(F)cc3)nc3ccccc32)CC1	DT40 TDP1 no CPT inconclusive, DT40 TDP1 CPT inconclusive (no result: IL-1B inflam inh)
Cc1ccc(NS(=O)(=O)c2ccc3[nH]c4c(c3c2)CCCCCC4)cc1C	DT40 TDP1 no CPT 16µM, TGFb SMAD3 inh inconclusive, DT40 TDP1 CPT inconclusive (no result: IL-1B inflam inh)
Cc1cccc(N2CCN(C(=O)Cn3c(C)c4cnn(-c5ccccc5)c(=O)c4c3C)CC2)c1C	DT40 TDP1 no CPT 5.8µM, TGFb SMAD3 inh inconclusive, DT40 TDP1 CPT 7.31µM (no result: IL-1B inflam inh)
COC(=O)c1cc(C(=O)c2ccc(C(C)(C)C)cc2)c[nH]1	DT40 TDP1 no CPT 11.6µM, IL-1B inflam inh inconclusive, DT40 TDP1 CPT inconclusive
CCNc1nc(C)c2cc(Br)c(=O)n(CC)c2n1	DT40 TDP1 no CPT 2.9µM, DT40 TDP1 CPT 3.7µM
COc1cccc(NC(=O)C2CCN(c3nc4ccccc4nc3C(F)(F)F)CC2)c1	DT40 TDP1 no CPT 15µM, TGFb SMAD3 inh inconclusive, DT40 TDP1 CPT 23µM (no result: IL-1B inflam inh)
COc1cccc(NC(=O)c2ccc(CN3CCc4ccccc4C3)cc2)c1	DT40 TDP1 no CPT inconclusive, TGFb SMAD3 inh inconclusive, IL-1B inflam inh inconclusive, DT40 TDP1 CPT 16µM (no result: TDP1 inh)
COc1cc(C2C(C(=O)Nc3ccccc3C)=C(C)Nc3nc(SCc4cc(C)ccc4C)nn32)ccc1O (stereo unspecified)	DT40 TDP1 no CPT inconclusive, HepG2 viability 7.08µM, TGFb SMAD3 inh 10µM, DT40 TDP1 CPT inconclusive (no result: IL-1B inflam inh)
Cc1ccc(C)c(NC(=O)c2cc(-c3cccnc3)nc3ccccc23)c1	DT40 TDP1 no CPT inconclusive, DT40 TDP1 CPT inconclusive
O=C(CCc1ccccc1)N=C1SC2CS(=O)(=O)CC2N1c1ccccc1F (stereo unspecified)	none
Cn1cccc1Cc1nnc(SCC(=O)N2CCCC2)n1CCc1ccccc1	IL-1B inflam inh inconclusive, DT40 TDP1 CPT inconclusive
COc1cc(NCc2ccc3nc(N)nc(N)c3c2C)cc(OC)c1OC	DT40 TDP1 no CPT 0.119µM, DT40 TDP1 CPT 0.376µM (no result: HepG2 viability, TGFb SMAD3 inh, IL-1B inflam inh)
Cc1sc2ccc3sccc3c2[n+]1C	DT40 TDP1 no CPT 21µM, IL-1B inflam inh -95, DT40 TDP1 CPT 8.2µM
NCCCC[C@H](NC(=O)[C@H](CS)NC(=O)[C@@H](N)Cc1cnc[nH]1)C(=O)N[C@@H](Cc1ccccc1)C(=O)N[C@@H](Cc1c[nH]c2ccccc12)C(=O)N[C@@H](Cc1c[nH]c2ccccc12)C(=O)O	none (no result: DT40 TDP1 no CPT, HepG2 viability, TGFb SMAD3 inh, IL-1B inflam inh, DT40 TDP1 CPT)

Screens deposited in PubChem BioAssay by National Center for Advancing Translational Sciences (NCATS).
